Sampled rows, rich in hits. Any-hit rate of the full collection: about 9.4%.
ELG1 repair inh – blocks ELG1-dependent DNA repair in HEK293T cells. HEK293T ELG1-luciferase reporter, luminescence, 16 h; DNA damage induced by 5-fluorouridine. Potency, µM (doses to about 46.1 µM), for the others: at the highest dose activity change, negative = inhibition, hits mostly inhibitors. 330,000 tested, 2.3% active; further: on the % scale 0 is the no-effect control and ±100 the full control effect; nearly all actives have a fitted effect of over 55% in size
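Cells (2,000 per well) received 5-fluorouridine plus test compound or DMSO and were incubated 16 hr at 37 °C, 5% CO2. Luciferase activity was read by luminescence 30 min after ONE-Glo addition; signal suppression marked inhibition of damage-induced ELG1 function.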
SMN2 splice up – enhancers of SMN2 splice variant expression. HEK293 SMN2-luciferase splicing reporter, luminescence, 30-36 h. Potency, µM (titrated, usually from 46.1 µM), for inactives: top-dose activity change, positive = activation, usual class: activators. 210,000 tested, 2.8% active. AID 1458; further: % of control where 0% means no effect; nearly all actives have a fitted effect of over 55% in size
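HEK293 cells carry an SMN2 […]–luciferase reporter in which exon 7 inclusion puts luciferase in frame. Cells were plated 10-12 h before compound addition, then incubated 30-36 h at 37C. ONE-Glo luminescence was read; sodium butyrate at 4.5 mM final served as control.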
ELG1 genotoxic – inducers of genotoxicity in HEK293T ELG1-luciferase cells. Potency, µM (highest dose often 46 µM), for the others: top-dose activity change, positive = activation, hits mostly activators. AID 504466. HEK293T ELG1-luciferase reporter, luminescence, 16 h. 330,000 tested, 1.3% active; further: % of control where 0% means no effect; nearly all actives have a fitted effect of over 60% in size
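Genotoxic stress is detected as increased luminescence from luciferase-tagged ELG1 in HEK293T cells, measured with ONE-Glo after a 16 hr treatment at 37 °C.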
FLuc modulator – counter-screen for miR-21 project: firefly luciferase inhibitors or activators; P08659; purified FLuc, Km substrates, luminescence inhibition; Potency, µM (titrated, usually from 57.5 µM), inactives show top-dose activity change, negative = inhibition, hits mostly inhibitors; 360,000 tested, 6.9% active;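 further: plate controls were vehicle for no effect and reference inhibitor for full effect; nearly all actives have a fitted effect of over 55% in size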
Target sequence (P08659 whole entry, looked up): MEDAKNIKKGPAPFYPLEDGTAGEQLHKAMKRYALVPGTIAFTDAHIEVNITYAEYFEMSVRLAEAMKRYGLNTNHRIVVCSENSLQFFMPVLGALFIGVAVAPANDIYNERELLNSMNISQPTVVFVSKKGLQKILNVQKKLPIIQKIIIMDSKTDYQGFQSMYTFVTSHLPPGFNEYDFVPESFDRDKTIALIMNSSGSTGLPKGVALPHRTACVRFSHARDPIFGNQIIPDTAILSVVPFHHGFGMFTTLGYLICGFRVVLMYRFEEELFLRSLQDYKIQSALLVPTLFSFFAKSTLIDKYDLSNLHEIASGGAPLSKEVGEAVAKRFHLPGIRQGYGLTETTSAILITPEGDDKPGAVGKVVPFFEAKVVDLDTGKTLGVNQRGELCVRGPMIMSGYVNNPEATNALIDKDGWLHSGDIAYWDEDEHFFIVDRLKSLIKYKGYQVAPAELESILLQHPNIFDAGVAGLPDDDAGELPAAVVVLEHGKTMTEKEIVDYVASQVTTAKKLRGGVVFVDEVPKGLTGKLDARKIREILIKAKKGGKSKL
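Purified P. pyralis luciferase, 10 nM final, with Km-level 10 uM D-luciferin and 10 uM ATP in 50 mM Tris acetate pH 7.5, 10 mM Mg acetate, 0.01% Tween-20, 0.05% BSA; 6-point qHTS titration about 60 µM downward; luminescence read.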
Rab9 promoter act – activates the Rab9 promoter; 320,000 tested, 2.8% active; Huh7 Rab9 promoter-luciferase reporter, luminescence, 24 h; Potency, µM (highest dose often 9.22 µM), for the others: at the highest dose activation, negative = inhibition, hits mostly activators; further: % of control where 0% means no effect; nearly all actives have a fitted effect of over 60% in size
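Rab9 promoter-driven luciferase in stably transfected Huh7 cells; 1500 cells/well rested 2 h, exposed to compound in DMSO for 24 h at 37 °C, 5% CO2. Luminescence read 10 min after adding luciferase reagent at ambient temperature.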
NPC1 promoter act – NPC1 promoter activation; Potency, µM (titrated, usually from 9.22 µM), for the others: top-dose activation, hits mostly activators; Huh7 NPC1 promoter luciferase reporter, 24 h; 320,000 tested, 2.4% active; further: % of control where 0% means no effect; nearly all actives have a fitted effect of over 60% in size
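Stable NPC1-promoter luciferase Huh7 line; cpd (DMSO) 24 h, 37 °C, 5% CO2; Amplite luciferase reagent 10 min RT; luminescence readout. qHTS format.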
* = called active by the depositor; ? = inconclusive; / = no result shown; ! = a repeat was not active; [ ] = dose if it differs, or a comment. The call rests on the fitted dose curve; in most records, active means well fitted curve in the direction sought with a large enough effect; inconclusive means small, poorly fitted or top-dose-only effect, or another doubt; inactive means no such curve, though single readings can be large; an effect the other way counts as inactive or inconclusive. Potency means the concentration at half of the fitted maximal effect.

SMILES	ELG1 repair inh	SMN2 splice up	ELG1 genotoxic	FLuc modulator	Rab9 promoter act	NPC1 promoter act
Cc1ccc(C)n1-c1ccc(N2CCOCC2)cc1	?	20.6%	11.3%	3.1%	-12.1%	0.6%
Fc1ccc(-n2ncc3c(N4CCCCCC4)ncnc32)cc1	/	/	/	0.953µM*	/	/
COc1ccc(CNC(=O)c2sc3nc4n(c(=O)c3c2C)CCCCC4)cc1	/	/	/	19µM*	/	/
Fc1ccccc1Nc1nc2c(s1)CCc1ccccc1-2	?	?	8.2µM*	1.9µM*	3.16µM*	?
O=C(Nc1ccc(N=Nc2ccccc2)cc1)c1cccc(Cl)c1	28.6%	17.4%	10.2%	-0.6%	-0.4%	5.3%
O=C(/C=C/c1ccc2ccccc2n1)N1CCN(S(=O)(=O)c2ccccc2F)CC1	16.4µM*	/	-4.4%	-3.1%	-10.5%	-8.6%
CC(=O)N1CCc2cc(CNS(=O)(=O)c3ccc(Cl)s3)ccc21	/	/	/	-13.0%	/	/
Cc1ccc2nc(-c3cccnc3)c(Nc3ccccc3C)n2c1	-32.1%	-3.8%	-9.8%	-1.1%	-10.5%	1.0%
Cc1nc2c(-c3ccc(Cl)cc3)c(C)[nH]n2c(=O)c1Cc1ccccc1	4.11µM*	/	-15.5%	?	-26.4%	-35.7%
Nc1c(Cl)ncnc1N/N=C/c1ccncc1	0.2%	/	-0.6%	0.1%	-6.0%	-2.8%
CCC(=O)Nc1nc2cc(OC)ccc2s1	?	?	?	12µM*	1.41µM*	2.24µM*
COc1ccc(C2=NN(c3nc(C(=O)O)cs3)C(O)(C(F)(F)F)C2)c(OC)c1 (configuration not stated)	?	-4.2%	-0.1%	10.7µM*	-3.9%	-1.1%
CCOC(=O)c1c(NC(=O)C(=O)N/N=C/c2ccc(O)c(OC)c2)sc2c1CCCCC2	14.6µM*	-27.2%	-12.1%	2.8%	-3.9%	-1.1%
N#Cc1c(N)nc2c(c1-c1ccc3c(c1)OCO3)CCc1ccccc1-2	-19.7%	?	11.6%	1.7%	-6.5%	-2.4%
O=C(Nc1ccon1)c1sc2cc(F)ccc2c1Cl	?	22.4µM*	?	?	2.51µM*	3.16µM*
CC1CCN(C2=C(NS(=O)(=O)c3ccccc3)C(=O)c3ccccc3C2=O)CC1	-15.3%	/	-4.9%	?	22.4%	14.4%
CCNc1nc(N)nc(-c2cc(Cl)ccc2O)n1	?	11.2µM*	?	1.69µM*	1.26µM*	3.98µM*
O=C(Nc1ccccc1C(=O)O)c1ccc(Br)o1	?	5.6%	?	19µM*	?	?
O=C(NC(=S)Nc1ccc2c(c1)OCCO2)c1cccc2ccccc12	?	?	16.0%	15.1µM*	22.2%	12.1%
Cc1noc(C)c1S(=O)(=O)NCCc1csc2nc(-c3ccc(F)cc3)nn12	/	/	/	-14.1%	/	/
O=C(/C=C/c1ccccc1)N/C(=C/c1ccccc1)C(=O)Nc1cccc(C(=O)O)c1	-7.8%	-9.4%	-0.5%	23.9µM*	4.6%	-1.4%
COc1cccc(CC(=O)Nc2ccc3c(c2)CCC3)c1	-17.5%	/	8.6%	?	6.6%	0.5%
O=C(CSc1nc2ccccc2s1)c1sc2sc3ccccc3[n+]2c1O	/	5.5%[9.22 µM]	/	/	/	/
O=C(NCC(c1cccs1)S(=O)(=O)c1cccs1)c1ccc(Cl)cc1 (configuration not stated)	/	/	/	-11.9%	/	/
FC(F)Sc1ccc(-n2c(-c3ccc(Cl)cc3)c[n+]3c2CCC3)cc1	?	-8.4%	-6.0%	-1.6%	-8.3%	0.5%
SMILES	ELG1 repair inh	SMN2 splice up	ELG1 genotoxic	FLuc modulator	Rab9 promoter act	NPC1 promoter act
CC(C)(C)OC(=O)C[C@H]1C/C=C\C[C@@H](CC(=O)N(CCO)Cc2ccccc2)C(=O)N2CCC[C@H]2COC1=O	23.1µM*	/	-6.3%	/	/	/
Cc1cc(C)n2nc(SCc3cccc(S(=O)(=O)N(C)C)c3)nc2n1	-1.1%	/	-5.8%	7.6%	-6.5%	-2.7%
C[n+]1c2n(c3ccccc31)N=C(c1ccccc1)CS2	5.8µM*!	-70.8%	-13.7%	-4.7%	-15.4%	-16.6%
Nc1c(C(=O)Nc2ccccc2Cl)nnn1Cc1cccc(Cl)c1	/	-34.3%	/	-1.6%	/	/
Cc1ccc(-n2nnc(-c3ccnc4ccccc34)n2)cc1	?	/	13µM*	1.9µM*	4.47µM*	3.16µM*
COc1ccccc1NC(=O)N1CCCC1C(=O)NCc1ccccc1F (configuration not stated)	18.9%	6.31µM*	13.1%	-2.2%	-7.6%	0.8%
O=C(Nc1ccc(Br)cc1)c1cnn2c1NC(=C1CC1)C=C2C(F)F	/	/	/	1.0%	/	/
Cc1ccc(C)c(N2CCN(C(=O)CCc3nc(-c4ccccc4)no3)CC2)c1	3.6%	/	2.0%	/	/	/
CC(=O)c1ccc(NC(=O)Nc2ccncc2)cc1	?	15.3%	12.4%	-26.5%	20.3%	1.0%
CC1CC(Nc2ccccc2)c2ccccc2N1C(=O)c1cccnc1 (configuration not stated)	16.4µM*	-18.4%	-8.6%	?	-0.5%	-1.7%
N/C(=N\OC(=O)c1cccc([N+](=O)[O-])c1)c1cccnc1	?	-2.8%	8.6%	?	4.5%	-1.9%
CCOC(=O)N1CCN(C(=O)CNC(=O)c2nn(-c3ccc(OC)c(Cl)c3)c(=O)c3ccccc23)CC1	?	/	0.7%	4.78µM*	19.4%	6.3%
CC(C)NC(=S)N/N=C/c1sc(N2CCCCC2)nc1-c1cccs1	?	-15.2%	8.8%	3.01µM*	13.2%	-4.3%
CC(C)NC(=O)Cn1c(=O)nc(-c2ccccc2)c2ccccc21	/	/	/	1.6%	/	/
COc1ccc(-c2nsc(SCC(=O)Nc3cc(C)on3)n2)cc1	?	-3.9%	?	2.3%	12.4%	1.4%
O=C(COc1ccc(F)cc1)OCc1cc(=O)n2nc(C3CCCCC3)sc2n1	/	/	/	-1.1%	/	/
CC1CCN(S(=O)(=O)c2ccc3c(c2)c(=O)c(C(=O)NCc2ccco2)cn3C)CC1	18.4µM*	-25.3%	-6.7%	-0.2%	1.3%	-2.0%
CCN1CCN(c2nc3c(c(=O)[nH]c(=O)n3C)n2CCSc2nc3ccccc3s2)CC1	?	7.8%	1.5%	-0.5%	6.4%	3.6%
Cc1ccc(Nc2nc(Cl)nc(NC(C)(C)C)n2)cc1	?	/	?	12µM*	21.0%	?
CCOc1cc(C(=O)NCCc2csc3nc(-c4ccccc4F)nn23)cc(OCC)c1OCC	/	/	/	-12.9%	/	/
CCN1C/C(=C\c2cccc([N+](=O)[O-])c2)C(=O)/C(=C/c2cccc([N+](=O)[O-])c2)C1	3.26µM*	-117.5%	-12.0%	5.3%	-58.0%	-34.3%
COc1ccc(-n2nc(C(=O)NCC(=O)N3CCN(c4ccccc4)CC3)c3ccccc3c2=O)c(OC)c1	?	/	0.0%	0.536µM*	?	?
Cc1[nH]n(C2=NCCS2)c(=O)c1N=Nc1cccc(C(F)(F)F)c1	2.91µM*	-47.1%	18.2%	-16.5%	-43.7%	-28.2%
O=C1/C(=C/c2cccnc2)Cc2ccc(Cl)cc21	2.0%	/	-2.0%	12µM*	5.3%	5.5%
